Bioassay records from PubChem.
Rce1 inhib: inhibitors of yeast Ras-converting enzyme | Q03530 | actives 0.27% (n = 290,000) | yeast membranes, quenched prenylated peptide cleavage fluorescence | calls only;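 active = fall in fluorescence gain of 50% or more versus controls, with final raw signal at or below 3038400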;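 also: plate controls were neutral control wells for no effect and wells lacking membranes for full effect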
Granule exo inh: blocks lytic granule exocytosis | TALL-104 LAMP-1 surface exposure, flow cytometry; cells stimulated with thapsigargin and PMA | inhibition, % at 10 µM | actives 0.66% (n = 360,000);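 active = inhibition above about 55%, limit read from the data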
ABHD5 PLIN5 PPI: inhibitors of human ABHD5-perilipin-5 interaction. Q00G26+Q8WTS1. Split G. princeps luciferase complementation, luminescence, 4 h. inhibition, % at 4 µM. actives 0.78% (n = 360,000). AID 602281;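 active = inhibition above the mean inhibition across every tested compound plus 3 SD, cut at about 22% in these data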;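 also: 0% = DMSO only wells and the 100% control is not disclosed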
Platelet DG rel: modulates dense granule release in human platelets. human platelet-rich plasma, SFLLRN dense granule ATP release, luminescence. actives 0.22% (n = 300,000). inhibition, %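 (compounds screened at 7.5 µM in platelet-rich plasma)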;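 active = mean replicate score, as percent of positive control, at or above 50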
PfM18AAP inh: PfM18AAP enzyme inhibition | recombinant PfM18AAP, H-Glu-NHMec fluorogenic cleavage | inhibition, % at 7.35 µM | actives 1.2% (n = 290,000) | AID 1822;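 active = inhibition above the campaign mean inhibition over all tested compounds plus 3 SD, cut at about 28% in these data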;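 also: 0% = plate median of test compound wells and 100% = 2 mM ZnCl2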
ABHD5-PLIN5 conf: ABHD5-PLIN5 interaction inhibition, confirmed; shares compounds with ABHD5 PLIN5 PPI; biochemical ABHD5-PLIN5 interaction, luminescence; inhibition, % at 4 µM; actives 67% (n = 2,200); in the data active = inhibition above about 23%;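 also: 0% = DMSO vehicle wells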
HNF4 split-luc: HNF4 split-luciferase signal hit, counter-screen; AID 651674; actives 77% (n = 2,200); HNF4 dimerization, luminescence, biochemical; shares compounds with ABHD5 PLIN5 PPI; inhibition, % at 4 µM;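 active = mean inhibition across replicate wells exceeding the computed hit threshold, cut at about 13% in these data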;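 also: light from luciferase halves that rejoin when HNF4 fusion proteins dimerize; 0% = DMSO only wells and the 100% control is not given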
Target sequence (P41235 whole entry, looked up, the tested form may be a part): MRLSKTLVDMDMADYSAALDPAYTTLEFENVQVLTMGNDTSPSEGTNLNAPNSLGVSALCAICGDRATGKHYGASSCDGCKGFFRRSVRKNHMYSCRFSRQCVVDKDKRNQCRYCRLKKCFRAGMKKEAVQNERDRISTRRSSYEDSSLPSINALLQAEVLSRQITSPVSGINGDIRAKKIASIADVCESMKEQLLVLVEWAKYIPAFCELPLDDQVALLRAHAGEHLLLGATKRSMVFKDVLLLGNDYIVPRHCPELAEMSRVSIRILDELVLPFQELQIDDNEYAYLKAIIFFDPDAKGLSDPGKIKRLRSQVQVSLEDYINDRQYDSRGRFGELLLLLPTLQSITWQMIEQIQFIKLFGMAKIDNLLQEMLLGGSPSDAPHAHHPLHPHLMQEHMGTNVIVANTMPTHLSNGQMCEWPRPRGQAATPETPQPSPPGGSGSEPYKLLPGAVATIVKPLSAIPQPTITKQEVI
Numbers without * were called inactive; i = inactive; . = no result given; + = active, no number. Shown are actives, neighbours in structure and some others; about 2.6% of the full set was active somewhere.

SMILES | Rce1 inhib | Granule exo inh | ABHD5 PLIN5 PPI | Platelet DG rel | PfM18AAP inh | ABHD5-PLIN5 conf | HNF4 split-luc
Cc1c(C(=O)N2CCCC(C)(C(=O)NS(=O)(=O)C3CC3)C2)oc2ccccc12 (stereo not given) | . | 4 | -1 | . | . | . | .
C[C@@H]1CCCCO[C@H](CN(C)C(=O)Nc2ccc(C(F)(F)F)cc2)[C@@H](C)CN([C@H](C)CO)C(=O)c2cc(NC(=O)c3ccncc3)ccc2O1 | . | 0 | 2 | . | . | . | .
CCn1c(=O)n(CC)c2cc(N3CCCC3)c(NC(=O)c3cccc(C)c3)cc21 | i | -8 | 4 | 3 | 27 | . | .
O=C(/C=C/c1ccnc2ccccc12)c1cccs1 | i | -2 | 63* | 34 | 13 | 92* | 92*
COC(Cn1cc(C)c(=O)[nH]c1=O)OC | i | -2 | 1 | 2 | -2 | . | .
Cc1ccc(-c2cc(C(=O)O)c3cc(Br)ccc3n2)o1 | i | 4 | 27* | 8 | 6 | 79* | 88*
CC1(C)Cc2c(sc3nc(SCC(=O)NCc4ccco4)n(-c4ccccc4)c(=O)c23)CS1 | i | 1 | 30* | -4 | 17 | 16 | 10
Cc1ccc(SC2=C(Sc3ccc(C)cc3)C(=O)c3ccccc3C2=O)cc1 | i | 93* | 25* | -2 | 9 | 63* | 12*
C=CCC(Nc1ccccc1)C12C=CC(O1)C(C(=O)OC)=C2C(=O)OC (stereo not given) | i | 90* | 26* | 1 | -10 | 86* | 90*
Cc1cc(C)c(NC(=O)CCCN2CCN(C)CC2)c(C)c1 | i | -3 | 5 | 20 | -8 | . | .
O=C(CCC(=O)c1cccs1)OCC(=O)c1ccc(Cl)s1 | i | 17 | 3 | 3 | 3 | . | .
CCN1CC(=O)Nc2cc(S(=O)(=O)N3CCOCC3)ccc21 | i | -3 | 32* | 13 | 3 | 49* | 46*
O=C(c1ccc(-c2cccc(Cl)c2)o1)N1CCN(c2ccc([N+](=O)[O-])cc2)CC1 | i | 2 | 4 | -7 | -9 | . | .
CCOC(=O)/C(=C/C=C1\Sc2cc(C)c(C)cc2N1CC)C(C)=O | i | 6 | -4 | 1 | 22 | . | .
Cc1cc(Sc2nnc(N)s2)c2ccccc2n1 | i | -6 | 23* | -9 | -8 | 38* | 58*
COc1ccccc1NC(=O)CC1C(=O)NCCN1C(=O)Nc1ccc(Cl)c(Cl)c1 (stereo not given) | i | -3 | 24* | 2 | 3 | 13 | 6
COc1ccc(-c2cc(C(F)(F)F)nc(SCC(N)=O)n2)cc1 | i | -2 | 0 | 1 | -2 | . | .
O=C(COC(=O)C1CC1)Nc1cccc(Cl)c1 | . | 0 | -2 | . | . | . | .
O=S(=O)(Nc1nc2ccccc2[nH]1)c1ccc(Cl)cc1 | i | 0 | -11 | 0 | 1 | . | .
O=C(NCCCO)c1ccc2nc(-c3ccco3)c(-c3ccco3)nc2c1 | . | 1 | 25* | . | 29* | 67* | 68*
O=c1[nH]cnc(O)c1C1C=CC=CC=C1 | . | 8 | 50* | . | . | 32* | 49*
CC1(C)CC(=O)C(C(C2=C(O)CC(C)(C)CC2=O)c2ccc(Br)s2)C(=O)C1 (stereo not given) | i | 12 | 67* | 12 | -3 | 91* | 97*
CCSc1nnc(Cn2c(=O)sc3ccccc32)n1-c1ccccc1C | i | 1 | -5 | 2 | 5 | . | .
CCC(c1nc2ccccc2[nH]1)n1c(=O)c(-c2ccco2)nc2ccccc21 (stereo not given) | . | -7 | 37* | . | . | 59* | 23*
COc1ccc(NS(=O)(=O)c2ccc(N3CCOCC3)c(N)c2)cc1 | . | -3 | 5 | . | . | . | .
SMILES | Rce1 inhib | Granule exo inh | ABHD5 PLIN5 PPI | Platelet DG rel | PfM18AAP inh | ABHD5-PLIN5 conf | HNF4 split-luc
COc1ccc(C)cc1NC(=O)CN1C(=O)COc2ccc(S(=O)(=O)N3CCCCCC3)cc21 | i | 2 | -5 | 4 | -7 | . | .
C[C@]12c3[nH]c4cc(-c5ccco5)ccc4c3CCN1C(=O)[C@@H](CC(=O)NCCc1ccccn1)C[C@@H]2C(=O)N1CCCCC1 | . | -5 | 42* | . | . | 8 | 24*
CC(=O)O[C@@H]1C[C@H]2C(C)(C)C(=O)C=C[C@]2(C)[C@H]2CC[C@@]3(C)[C@H](c4ccoc4)OC(=O)[C@H]4O[C@]43[C@@]21C | i | -4 | 27* | 0 | 4 | 43* | 30*
Cc1cccc(NC(=S)N(CCCN2CCOCC2)Cc2cn(C)c3ccccc23)c1 | i | 3 | 23* | 16 | -3 | 1 | -2
COc1ccc(/C=C2\CC/C(=C\c3ccc(OC)c(OC)c3)C2=O)cc1OC | i | 1 | 31* | 2 | 3 | 58* | 44*
COCCN(C(=O)COC(=O)/C=C/c1ccc(C(F)(F)F)cc1)c1c(N)n(Cc2ccccc2)c(=O)[nH]c1=O | i | 6 | -10 | 2 | . | . | .
CC(C)CC(N)c1csc(NC(=O)Nc2ccccc2-c2ccccc2)n1 (stereo not given) | . | 14 | -1 | . | . | . | .
CC[N+](C)(C)CC/C=C1/c2ccccc2Sc2ccc(Cl)cc21 | i | 0 | -2 | -22 | 0 | . | .
COC(=O)C(CC(=O)c1ccc(Br)cc1)n1nc(C)cc1C (stereo not given) | i | 37 | 37* | -6 | -78 | 11 | 52*
N#C/C(=C/c1ccc(N2CCOCC2)o1)c1ccc(Cl)cc1 | i | 82* | 60* | 5 | 5 | 52* | 106*
Cc1ccc(C)c(C(=O)Nc2cc(C)nn2-c2nc(C)cc(C)n2)c1 | i | 1 | 6 | 1 | -3 | . | .
Clc1ccc(C2=Nc3cc(Cl)ccc3OC2)cc1 | i | -1 | -6 | 3 | -3 | . | .
C=CCN1C(=O)C2(NC(=O)c3ccccc3N2)c2ccccc21 (stereo not given) | i | 3 | -2 | 1 | 2 | . | .
O=c1oc2ccccc2c(NC2CCCCC2)c1NS(=O)(=O)c1ccc(F)c(Cl)c1 | i | 0 | -3 | -1 | -7 | . | .
Cc1ccc(C(=O)Oc2cc(-c3ccccc3)no2)cc1 | i | -11 | 2 | -3 | 9 | . | .
COc1ccc(Nc2nc(N)nc(CSC(=S)N3CCOCC3)n2)cc1 | i | -1 | 0 | 7 | -6 | . | .
CC1(C)CC(=O)C(=Cc2cn(CCC#N)nc2-c2ccc(F)cc2)C(=O)C1 | . | 28 | 23* | -6 | 1 | 45* | 38*
Nc1cccc2c1C(=O)N(CC(=O)NC13CC4CC(CC(C4)C1)C3)C2=O | i | -6 | -1 | 4 | 4 | . | .
Cc1ccc(S(=O)(=O)N(C(=O)c2ccco2)c2cc3sc(=O)oc3c3ccccc23)cc1 | i | 5 | 31* | 14 | -18 | -18 | 109*
FC(F)(F)COc1nc(N/N=C/c2cccnc2)nc(N2CCCCC2c2ccccn2)n1 (stereo not given) | i | 0 | 3 | -1 | 7 | . | .
CCN(CC)CCN(C(=O)c1ccc(S(=O)(=O)N(C)C2CCCCC2)cc1)c1nc2c(C)cccc2s1 | i | 1 | -9 | 1 | -6 | . | .
CC(C)N1C/C(=C/c2cccnc2)C(=O)/C(=C/c2cccnc2)C1 | . | 2 | 41* | . | 0 | 86* | 67*
CC1CCCN(S(=O)(=O)c2ccc(NC(=O)C3CCN(C(=O)c4ccco4)CC3)cc2)C1 (stereo not given) | i | 1 | 24* | -3 | -2 | 4 | 0
S=C1SCCN1Cc1ccccc1 | . | -2 | 2 | . | . | . | .
